Outcome and AC50 data for three molecules are collected here from PubChem BioAssay (EPA / NIEHS).

Structures are written as SMILES. Activity calls are given as the source filed them. The calls were made as follows: active = hit-call score of the fitted dose curve at least 0.9, where 1 is the maximum; inactive = score below 0.9.

For orientation: AC50 means the midpoint of the concentration-response curve, whichever way the signal moves.

Settings in all cases: mRNA level, 48 h; actives raise or lower the signal
Read-out in assay [1]: Peroxisomal acyl-coenzyme A oxidase 1 (ACOX1) gene, ACOX1 (gene 51)
The experiment in a line: LTEA_HepaRG_ACOX1: Life Technologies and Expression Analysis (LTEA) Assay for Peroxisomal acyl-coenzyme A oxidase 1 (ACOX1) gene using HepaRG (AID 2283467). In a few lines:
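Measured by qRT-PCR against three housekeeping genes: ACOX1 transcript change in human HepaRG cells after 48 h dosing. Concentrations ran up to 100 uM in half-log steps. Curves were fitted bidirectionally relative to 0.5% DMSO.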

Read-out in assay [2]: Alkaline Phosphatase, Placental (ALPP) gene, ALPP (gene 250)
The experiment in a line: LTEA_HepaRG_ALPP: Life Technologies and Expression Analysis (LTEA) Assay for Alkaline Phosphatase, Placental (ALPP) gene using HepaRG (AID 2283468). In a few lines: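 qRT-PCR readout of ALPP mRNA (Fluidigm TaqMan), normalized to ACTB/GAPDH/POLR2A, after 48 h chemical exposure of HepaRG cells; 8-point half-log series, top 100 uM, 0.5% DMSO vehicle. Bidirectional curve fit versus DMSO baseline.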

Read-out in assay [3]: Bcl-2 (BAD) gene, BAD (gene 572)
The experiment in a line: LTEA_HepaRG_BAD: Life Technologies and Expression Analysis (LTEA) Assay for Bcl-2 (BAD) gene using HepaRG (AID 2283469). In a few lines:
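BAD transcript change, measured by qRT-PCR against three housekeeping genes and fitted in both directions relative to 0.5% DMSO, after 48 h chemical treatment of human HepaRG liver cells at concentrations up to 100 uM.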

Read-out in assay [4]: Bcl-2 (BAX) gene, BAX (gene 581)
The experiment in a line: LTEA_HepaRG_BAX: Life Technologies and Expression Analysis (LTEA) Assay for Bcl-2 (BAX) gene using HepaRG (AID 2283470). In a few lines:
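HepaRG (human liver), 48 h exposure, duplicate wells. 8-pt curve, half-log from 100 uM, 0.5% DMSO. BAX transcript by TaqMan qRT-PCR; ACTB/GAPDH/POLR2A normalization; gain or loss vs DMSO baseline.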

Read-out in assay [5]: adenosine kinase (ADK) gene, ADK (gene 132)
The experiment in a line: LTEA_HepaRG_ADK: Life Technologies and Expression Analysis (LTEA) Assay for adenosine kinase (ADK) gene using HepaRG (AID 2283471). In a few lines:
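Read-out is ADK transcript level measured by qRT-PCR and normalised to three housekeeping genes. Cells are human HepaRG, dosed for 48 h at up to 100 uM in 0.5% DMSO. Gain or loss of signal is fitted against DMSO controls.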

Read-out in assay [6]: Alpha-fetoprotein (AFP) gene, AFP (gene 174)
The experiment in a line: LTEA_HepaRG_AFP: Life Technologies and Expression Analysis (LTEA) Assay for Alpha-fetoprotein (AFP) gene using HepaRG (AID 2283472). In a few lines:
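HepaRG, single lot; 48 h post-plating -> serum-free induction medium; cpd 8-pt, 100 uM top, half-log, 0.5% DMSO, duplicate, 48 h. RNA -> qRT-PCR AFP, norm ACTB/GAPDH/POLR2A. Bidirectional fit vs DMSO.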

Read-out in a further assay: BCL2L11 (gene 10018)
The experiment in a line: LTEA_HepaRG_BCL2L11: Life Technologies and Expression Analysis (LTEA) Assay for Bcl-2 (BCL2L11) gene using HepaRG (AID 2283473). In a few lines: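 HepaRG, 48 h exposure, 8-pt half-log series from 100 uM in 0.5% DMSO, duplicates; qRT-PCR (Fluidigm TaqMan) for BCL2L11, housekeeping-normalized; bidirectional curve fit relative to DMSO baseline.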

Read-out in assay [7]: Apolipoprotein A-V (APOA5) gene, APOA5 (gene 116519)
The experiment in a line: LTEA_HepaRG_APOA5: Life Technologies and Expression Analysis (LTEA) Assay for Apolipoprotein A-V (APOA5) gene using HepaRG (AID 2283474). In a few lines:
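HepaRG, 48 h chemical exposure in serum-free induction medium, 8-pt half-log series (top 100 uM), 0.5% DMSO vehicle, duplicates. Readout: APOA5 mRNA by qRT-PCR, housekeeping-normalized; bidirectional fit vs DMSO baseline.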

Read-out in assay [8]: Apoptosis regulator Bcl-2 (Homo sapiens) (UniProt P10415)
The experiment in a line: LTEA_HepaRG_BCL2: Life Technologies and Expression Analysis (LTEA) Assay for Bcl-2 gene using HepaRG (AID 2283475). In a few lines:
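HepaRG, plated 48 h then switched to serum-free induction medium; dosed 48 h, 8 conc. (max 100 uM, half-log steps), duplicate, 0.5% DMSO. Lysis in RLT, RNA isolated, TaqMan qRT-PCR for BCL2; ACTB/GAPDH/POLR2A normalisation; bidirectional fit vs DMSO.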

Read-out in assay [9]: Bcl-2 (BID) gene, BID (gene 637)
The experiment in a line: LTEA_HepaRG_BID: Life Technologies and Expression Analysis (LTEA) Assay for Bcl-2 (BID) gene using HepaRG (AID 2283476). In a few lines: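 Transcript levels of BID, measured by qRT-PCR and normalized to three housekeeping genes, were fitted bidirectionally against DMSO controls. Cells were HepaRG, dosed 48 h at up to 100 uM.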

Read-out in a further assay: Caspase-3 (Homo sapiens) (UniProt P42574)
The experiment in a line: LTEA_HepaRG_CASP3: Life Technologies and Expression Analysis (LTEA) Assay for cysteine-aspartic acid protease (CASP3) using HepaRG (AID 2283477). In a few lines:
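HepaRG, 48 h exposure, 8 conc. (top 100 uM, half-log steps, duplicate), 0.5% DMSO vehicle; qRT-PCR of CASP3 transcript, housekeeping-normalised (ACTB/GAPDH/POLR2A); bidirectional curve fit vs DMSO baseline.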

Read-out in assay [10]: Cytochrome P450 (CYP24A1), CYP24A1 (gene 1591)
The experiment in a line: LTEA_HepaRG_CYP24A1: Life Technologies and Expression Analysis (LTEA) Assay for Cytochrome P450 (CYP24A1) using HepaRG (AID 2283478). In a few lines:
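qRT-PCR read-out: CYP24A1 transcript levels normalized to three housekeeping genes, bidirectional curve fits against 0.5% DMSO baseline. Human HepaRG cells treated 48 h with chemicals at eight concentrations from 100 uM in half-log steps.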

Read-out in assay [11]: cysteine-aspartic acid protease (CASP8), CASP8 (gene 841)
The experiment in a line: LTEA_HepaRG_CASP8: Life Technologies and Expression Analysis (LTEA) Assay for cysteine-aspartic acid protease (CASP8) using HepaRG (AID 2283480). In a few lines:
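HepaRG, 48 h exposure, duplicate wells; 8 conc, half-log from 100 uM, 0.5% DMSO. Serum-free induction medium. CASP8 mRNA by TaqMan qRT-PCR, norm. ACTB/GAPDH/POLR2A; gain/loss fitted vs DMSO.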

Read-out in assay [12]: Cytochrome P450 2C19 (Homo sapiens) (UniProt P33261)
The experiment in a line: LTEA_HepaRG_CYP2C19: Life Technologies and Expression Analysis (LTEA) Assay for CYP2C19 using HepaRG (AID 2283482). In a few lines:
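HepaRG, 48 h chemical exposure, 8-pt half-log series from 100 uM in 0.5% DMSO, duplicates. Readout: CYP2C19 mRNA by TaqMan qRT-PCR, housekeeping-normalized. Bidirectional fit vs DMSO baseline; phenobarbital 1mM as induction control.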

Read-out in a further assay: CYP2C8 (gene 1558)
The experiment in a line: LTEA_HepaRG_CYP2C8: Life Technologies and Expression Analysis (LTEA) Assay for CYP2C8 using HepaRG (AID 2283483). In a few lines:
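CYP2C8 mRNA induction or loss, by qRT-PCR normalized to ACTB/GAPDH/POLR2A, is read in HepaRG cells after 48 h treatment. Concentrations run from 100 uM down in half-log dilutions, with 0.5% DMSO as vehicle and baseline.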

Read-out in a further assay: CYP2C9 (gene 1559)
The experiment in a line: LTEA_HepaRG_CYP2C9: Life Technologies and Expression Analysis (LTEA) Assay for CYP2C9 using HepaRG (AID 2283484). In a few lines: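 Cells plated 48 h, switched to serum-free induction medium, then treated in duplicate for 48 h at eight concentrations (max 100 uM, 0.5% DMSO). RNA then analysed by qRT-PCR for CYP2C9; curves fitted in both directions relative to DMSO.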

Read-out in another assay: CYP2E1 (gene 1571)
The experiment in a line: LTEA_HepaRG_CYP2E1: Life Technologies and Expression Analysis (LTEA) Assay for CYP2E1 using HepaRG (AID 2283485). In a few lines: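 Human liver line HepaRG, plated 48 h, then serum-free induction medium + chemical x 48 h; 8-pt CRC from 100 uM, half-log, 0.5% DMSO, n=2. Readout: CYP2E1 mRNA qRT-PCR vs ACTB/GAPDH/POLR2A; bidirectional fit vs DMSO.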

Read-out in the next assay: CYP4A11 (gene 1579)
The experiment in a line: LTEA_HepaRG_CYP4A11: Life Technologies and Expression Analysis (LTEA) Assay for CYP4A11 using HepaRG (AID 2283486). In a few lines: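 CYP4A11 transcript levels were quantified by TaqMan qRT-PCR after HepaRG human liver cells were treated for 48 hours with test chemicals (top 100 uM, half-log dilutions, 0.5% DMSO). Gain or loss of signal was fitted relative to DMSO.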

Read-out in assay [13]: Cytochrome P450 (CYP1A2), CYP1A2 (gene 1544)
The experiment in a line: LTEA_HepaRG_CYP1A2: Life Technologies and Expression Analysis (LTEA) Assay for Cytochrome P450 (CYP1A2) using HepaRG (AID 2283479). In a few lines: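 HepaRG, 48 h exposure, top 100 uM, half-log 8-pt, 0.5% DMSO vehicle, duplicates. Readout: TaqMan qRT-PCR of CYP1A2 mRNA, housekeeping-normalized (ACTB/GAPDH/POLR2A). Gain/loss fit relative to DMSO baseline.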

Read-out in assay [14]: Cytochrome P450 (CYP2B6), CYP2B6 (gene 1555)
The experiment in a line: LTEA_HepaRG_CYP2B6: Life Technologies and Expression Analysis (LTEA) Assay for Cytochrome P450 (CYP2B6) using HepaRG (AID 2283481). In a few lines: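 Read-out is CYP2B6 mRNA by TaqMan qRT-PCR, normalized to three housekeeping genes and fitted bidirectionally against 0.5% DMSO baseline. Human HepaRG cells received test chemicals for 48 h, top concentration 100 uM, half-log dilutions.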

Caspase-3 (Homo sapiens), sequence (P42574 whole entry, looked up): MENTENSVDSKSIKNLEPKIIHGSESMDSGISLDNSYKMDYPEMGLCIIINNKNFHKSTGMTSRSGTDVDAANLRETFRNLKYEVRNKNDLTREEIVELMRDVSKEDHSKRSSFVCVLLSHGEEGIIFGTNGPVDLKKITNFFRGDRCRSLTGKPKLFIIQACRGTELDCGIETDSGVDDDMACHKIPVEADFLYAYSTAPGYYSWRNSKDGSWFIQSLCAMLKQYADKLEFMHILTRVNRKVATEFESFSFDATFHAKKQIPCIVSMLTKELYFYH
Cytochrome P450 2C19 (Homo sapiens), sequence (P33261 whole entry, looked up): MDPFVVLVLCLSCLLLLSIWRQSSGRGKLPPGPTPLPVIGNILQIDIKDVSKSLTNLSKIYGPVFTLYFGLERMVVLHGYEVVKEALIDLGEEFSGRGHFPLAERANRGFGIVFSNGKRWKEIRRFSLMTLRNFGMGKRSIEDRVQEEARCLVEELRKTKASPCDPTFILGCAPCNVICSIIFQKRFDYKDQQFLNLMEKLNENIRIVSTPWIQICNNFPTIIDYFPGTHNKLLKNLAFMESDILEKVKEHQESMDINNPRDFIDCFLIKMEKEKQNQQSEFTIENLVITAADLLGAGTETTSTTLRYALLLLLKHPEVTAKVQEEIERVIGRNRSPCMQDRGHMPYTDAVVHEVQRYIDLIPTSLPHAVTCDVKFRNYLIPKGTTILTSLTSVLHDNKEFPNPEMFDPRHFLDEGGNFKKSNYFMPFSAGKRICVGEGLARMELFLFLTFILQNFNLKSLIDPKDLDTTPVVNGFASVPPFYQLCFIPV
Apoptosis regulator Bcl-2 (Homo sapiens), sequence (P10415 whole entry, looked up): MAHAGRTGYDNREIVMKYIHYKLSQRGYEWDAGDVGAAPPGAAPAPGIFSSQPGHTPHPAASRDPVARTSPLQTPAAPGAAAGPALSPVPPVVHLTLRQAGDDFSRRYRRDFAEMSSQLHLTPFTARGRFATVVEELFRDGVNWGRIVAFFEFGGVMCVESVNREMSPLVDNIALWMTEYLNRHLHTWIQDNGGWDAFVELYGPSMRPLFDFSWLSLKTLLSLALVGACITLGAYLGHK

For `NC1CCCCC1`, the outcome in [1], in [2], in assay [3], in assay [4], in [5] and in [6] was inactive. Further, the result (in the assay with BCL2L11 (gene 10018); in [7]; in [8]; in assay [9]; in the assay with Caspase-3 (Homo sapiens); in assay [10]) was inactive. Moreover, the molecule was called inactive (in assay [11]; in assay [12]; in the assay with CYP2C8 (gene 1558); in the assay with CYP2C9 (gene 1559); with CYP2E1 (gene 1571); with CYP4A11 (gene 1579)).

For the molecule `CC(C)c1cccc(C(C)C)c1`, the result in [1], in assay [2], in [3], in assay [4], in [5] and in assay [6] was inactive. Moreover, the call (in the assay with BCL2L11 (gene 10018); in [7]; in assay [8]; in assay [9]; in the assay with Caspase-3 (Homo sapiens); in [13]) was inactive. Also, the result (in assay [11]; in assay [12]; in the assay with CYP2C8 (gene 1558); in the assay with CYP2C9 (gene 1559); with CYP2E1 (gene 1571); with CYP4A11 (gene 1579)) was inactive.

For the molecule `O=C(NS(=O)(=O)/C=C/c1cccs1)c1ccc(F)cc1Br`, the result (in [1]; in assay [2]; in [3]; in [5]; with BCL2L11 (gene 10018); in [7]) was inactive. For the same molecule, the molecule was classed as inactive (in [8]; in [9]; with Caspase-3 (Homo sapiens); in [10]; in assay [13]; in assay [11]). The result (in assay [14]; with CYP2C8 (gene 1558); in the assay with CYP2C9 (gene 1559)) was inactive. The AC50 in assay [6] was 50 µM (active); in assay [12], 13 µM (active); in the assay with CYP2E1 (gene 1571), 25.3 µM (active); with CYP4A11 (gene 1579) it was 14.1 µM (active).
